116 molecules from PubChem BioAssay AID488969 (Vanderbilt High Throughput Screening Facility, 2010) can be followed below.

Whole data set: some 110,000 compounds, median “z-score” near -0.1, cut for the highest 2% near 2. The list comes from a sample in which the highest values are over-represented; it also holds similar structures and randomly drawn compounds. Calls of active or inactive are those of the source.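 The calls were made as follows: active = z-score in the third read window above 3 or below -3; inactive = the rest.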

The target in the experiment is Metabotropic glutamate receptor 8 (Rattus norvegicus) (UniProt P70579). Put plainly: rat mGluR8 modulators via GIRK flux, primary screen, cell-based, thallium flux, HTS (AID 488969). The conditions noted are these: HEK293 rat mGluR8, GIRK (G protein-gated inwardly rectifying potassium channel) thallium flux, FluoZin2; at 10 µM; stronger effect = higher value; submaximal glutamate (EC20) added with thallium.
Metabotropic glutamate receptor 8 (Rattus norvegicus), sequence (P70579 whole entry, looked up): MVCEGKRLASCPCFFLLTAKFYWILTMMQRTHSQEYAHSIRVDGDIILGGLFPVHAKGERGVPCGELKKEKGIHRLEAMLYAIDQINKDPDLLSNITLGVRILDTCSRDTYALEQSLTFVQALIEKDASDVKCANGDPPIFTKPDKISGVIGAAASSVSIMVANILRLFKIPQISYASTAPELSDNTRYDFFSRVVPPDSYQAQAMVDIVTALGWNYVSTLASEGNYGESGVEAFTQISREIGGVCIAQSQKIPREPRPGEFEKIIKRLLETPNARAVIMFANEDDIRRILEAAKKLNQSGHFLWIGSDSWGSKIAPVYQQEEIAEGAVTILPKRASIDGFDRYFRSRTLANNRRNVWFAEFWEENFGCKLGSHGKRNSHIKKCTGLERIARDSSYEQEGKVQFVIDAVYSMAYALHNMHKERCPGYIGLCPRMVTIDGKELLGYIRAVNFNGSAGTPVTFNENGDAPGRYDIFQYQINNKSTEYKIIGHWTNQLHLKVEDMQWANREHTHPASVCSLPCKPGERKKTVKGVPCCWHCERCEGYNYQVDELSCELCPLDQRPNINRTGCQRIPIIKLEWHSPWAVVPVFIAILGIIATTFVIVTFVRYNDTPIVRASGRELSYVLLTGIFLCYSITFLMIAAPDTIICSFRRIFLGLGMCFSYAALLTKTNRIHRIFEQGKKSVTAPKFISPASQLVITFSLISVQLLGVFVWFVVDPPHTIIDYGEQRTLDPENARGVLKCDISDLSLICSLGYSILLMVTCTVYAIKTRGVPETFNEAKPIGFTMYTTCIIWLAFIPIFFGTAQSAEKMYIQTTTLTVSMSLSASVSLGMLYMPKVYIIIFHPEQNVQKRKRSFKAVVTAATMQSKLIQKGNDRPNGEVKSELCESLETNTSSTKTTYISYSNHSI
The molecule `O=C(NC(=S)NNC(=O)c1ccccc1[N+](=O)[O-])c1ccccc1` yielded a z-score of -0.00864.

Consider `CCCCNC(=S)NNC(=O)c1csc(CC)c1`, for which the z-score came to -0.0512.

The molecule `CCOC(=O)c1c(C)oc2ccc(OCC(=O)C(C)(C)C)cc12` yielded a z-score of -1.03.

On to `O=C(Nc1nc2ccccc2s1)c1cc(-c2ccccc2)nn1-c1ccccc1`, for which the z-score was 1.18.

With `Cc1csc(SCC(=O)Nc2nc3ccccc3s2)n1`, the z-score was 3.3 (active).

`O=C(NC(=S)Nc1ccc(CN2CCOCC2)cc1)c1ccc([N+](=O)[O-])cc1` had a z-score of 0.649.

On to `COc1cc(CNCCc2c[nH]c3ccccc23)ccc1OCc1ccccc1F`, for which the z-score was found to be 0.911.

`C=CCSC1=N/C(=C\c2ccsc2)C(=O)S1`: the z-score was -0.538.

In the case of `O=C(COc1ccc(Br)cc1Cl)NC(=S)N1CCc2ccccc21`, the z-score amounted to 2.28.

In the case of `CC(C)COC(=O)CNc1n[nH]c(=S)[nH]c1=O`, the z-score was 1.98.

Molecule `CCC(C)c1c(O)nc(SCC(=O)N2CCOCC2)[nH]c1=O` (stereo unspecified) came in with a z-score of 2.93.

Consider `CCOc1ccc(OC(=O)NC(c2ccccc2)C(Cl)(Cl)Cl)cc1` (stereo unspecified), for which the z-score was -0.048.

Take `CCn1c(CCNC(=O)c2ccc(Cl)cc2)n[nH]c1=S`: the z-score is -0.774.

Molecule `CCC(C)(C)NC(=O)C(c1ccc(F)cc1)N(Cc1ccco1)C(=O)c1snc(C(N)=O)c1N` (stereo unspecified) yielded a z-score of -0.00804.

`N#Cc1nc(Cc2ccccc2)oc1N1CCN(c2cccc(Cl)c2)CC1` gave a z-score of 0.287.

Take `Cc1ncsc1CCOC(=O)C1C2CC3CC(C2)CC1C3` (stereo unspecified): the z-score was 0.00939.

The molecule `O=C(Cc1ccccc1)N/N=C/c1ccc([N+](=O)[O-])s1` had a z-score of 0.543.

For `COC(=O)c1ccc(Cl)c(NC(=O)CN2CCN(Cc3ccccc3)CC2)c1`, the z-score came to -0.236.

On to `CC(C)c1ccc2[nH]c(O)c(N=NC(=S)NCCc3ccccc3)c2c1`, for which the z-score came to 0.396.

`COc1ccc(COC(=O)NNC(=O)c2ccccc2Cl)cc1`: the z-score is 0.289.

In turn, `c1ccc(-c2cn3nc(-c4ccccc4)c(-c4ccccc4)nc3n2)cc1` yielded a z-score of -1.03.

`CC(C)c1ccc(S(=O)(=O)c2nnn3c2nc(N2CCCCC2)c2ccccc23)cc1`: the z-score was -0.645.

`COc1ccc(S(=O)(=O)N2CCN(C(=O)NCc3ccccc3)CC2)cc1` displayed a z-score of -0.0685.

As to `Cc1ccc(NCC(=O)Nc2cccc(S(=O)(=O)N(C)C)c2)c(Cl)c1`, the z-score is 4.79 (active).

In the case of `CCc1cccc(NC(=O)COc2ccccc2)c1`, the z-score was 0.78.

In turn, `Cn1c(O)c(C=NCC2CCNCC2)c(=O)n(C)c1=O` gave a z-score of 0.695.

Regarding `CCN(CC)CCn1c(=S)[nH]c2cc(Cl)ccc2c1=O`, the z-score was 1.41.

For the molecule `COc1cc(CNC2CCCC2)cc(Cl)c1OCc1ccccc1F`, the z-score was 2.5.

For the molecule `COc1cc(C)c(S(=O)(=O)Nc2ccc(CC(=O)O)cc2)cc1C`, the z-score amounted to 2.01.

`O=C(NNC(=S)NC1CCCCC1)c1cccc(S(=O)(=O)Nc2ccccc2Cl)c1` returned a z-score of -0.537.

In turn, `CCN(CC)S(=O)(=O)c1cccc(S(=O)(=O)N2CCCCC2)c1` had a z-score of -0.121.

For the molecule `CCCCCCCC(=O)NNC(=O)c1ccc([N+](=O)[O-])cc1`, the z-score was -0.209.

The molecule `CCOC(=O)c1ccccc1NC1c2ccccc2C(=O)N1C1CCN(C(=O)OCC)CC1` (stereo unspecified) displayed a z-score of -0.69.

In the case of `O=C(NCCCCNC(=O)c1cccnc1)c1cccnc1`, the z-score is 8.98 (active).

In turn, `COC(=O)CN(c1nc(C)cc(OC)n1)S(=O)(=O)c1ccccc1` displayed a z-score of -0.5.

For `C=CCn1c(SCC(=O)c2ccc(Cl)s2)nc2ccccc2c1=O`, the z-score was -0.205.

As to `COc1ccc(Nc2nc(N)nc(CSc3nnc(C)s3)n2)cc1`, the z-score worked out at 2.42.

Molecule `CCOC(=O)c1sc(NC(=O)CN2CCCC2)c(C(=O)OCC)c1C` had a z-score of -0.225.

In turn, `S=c1sc(SCCOc2ccccc2)nn1-c1ccccc1` gave a z-score of -0.317.

Consider `Cc1cc(NC(=O)c2ccc(N3C(=O)CCC3=O)cc2)no1`, for which the z-score is 0.412.

Regarding `CC(C)c1ccc2c(c1)C1(NN=C(c3ccccc3)S1)C(=O)N2` (stereo unspecified), the z-score was 0.979.

As to `Cc1cc(C)c2c(N)c(C(=O)c3cccc(Cl)c3)sc2n1`, the z-score was -0.231.

In turn, `CC1=NN(C(N)=S)C(=O)C1N=Nc1c(C)cc(C)cc1C` (stereo unspecified) showed a z-score of 0.119.

For the molecule `CCOC(=O)c1cc2c(=O)n3cccc(C)c3nc2n(CC2CCCO2)c1=NC(C)=O` (stereo unspecified), the z-score was -0.0779.

`CCCOC(=O)c1ccc(NC(=O)c2ccc(Br)o2)cc1` gave a z-score of -0.692.

`C/C(=N\NC(=O)c1c(Cl)c(C)nn1C)c1ccc(NC(=O)COc2ccc(Cl)cc2C)cc1` returned a z-score of 0.132.

For `Cc1ccn2c(NC3CCCCC3)c(C)nc2c1`, the z-score is -0.312.

`CC1(C)CC(=O)c2cnc(NC(=O)CCc3ccccc3)nc2C1` yielded a z-score of -0.267.

With `CCOC(=O)N1CCC(NCCNC(=O)c2ccccc2)CC1`, the z-score is 0.292.

In the case of `CC(=O)c1ccc(NC(=O)CSc2ccc(-c3ccc4c(c3)OCO4)nn2)cc1`, the z-score was found to be -0.125.

`Cc1ccc(CN2C(=O)CCSc3ccc(Cl)cc32)cc1` returned a z-score of -0.054.

As to `Cc1[nH]n(-c2ccc(Cl)cc2)c(=O)c1/C=N/c1nnc(-c2ccccc2)s1`, the z-score was 8.81 (active).

`O=C(Oc1ccnc2cc(Cl)ccc12)N1CCOCC1`: the z-score was -0.719.

The molecule `Cc1ccc(Nc2nnc(-c3ccncc3)s2)c(Br)c1` showed a z-score of 0.13.

In the case of `Cc1nn(CC(=O)NCc2ccc(OC(C)C)cc2)c(=O)c2cc3occc3n12`, the z-score is -0.4.

As for `CCOC(=O)CC1=C(C(=O)OCC)C(c2cccs2)C(C#N)=C(N)O1` (stereo unspecified), the z-score was 3.6 (active).

`Cc1nn(-c2ccc(F)cc2)c(Cl)c1/C=N/NC(=O)c1cccc(S(=O)(=O)N2CCCC2)c1` gave a z-score of -0.115.

`Cc1cc(C)n(-c2nc3ccccc3nc2Nc2ccc(CC(=O)O)cc2)n1`: the z-score is 1.13.

In turn, `CCOc1ccc(C(F)(F)F)cc1NC(=O)c1ccc(OC)c([N+](=O)[O-])c1` yielded a z-score of 0.372.

In turn, `COCCNS(=O)(=O)c1ccc(-c2ccc(C)cc2)cc1` had a z-score of -0.0903.

`CS(=O)(=O)C1=NSC2=NC(=O)/C(=C\c3cccn3-c3ccc(Cl)cc3)C(=N)N21` returned a z-score of -0.377.

Molecule `COC(=O)CNc1nc(OC)nc(N(C)C)n1` returned a z-score of 0.391.

In turn, `COc1ccc(C/C(C)=N/NC(=S)Nc2ccc(C(C)C)cc2)cc1` displayed a z-score of 0.256.

As to `O=C(Nc1ccccc1)Nc1nnc(-c2ccccc2)o1`, the z-score was -0.193.

The molecule `CSCC[C@H](NC(=O)OC(C)(C)C)c1nnc(SCC(=O)N(C)C)o1` showed a z-score of -0.106.

As to `Nc1sccc1C(=O)c1ccccc1`, the z-score was 11 (active).

`CC1CCN(S(=O)(=O)c2cc(C(=O)N3CCN(c4ncccn4)CC3)ccc2Br)CC1`: the z-score came to -0.827.

`O=C(CCC(=O)c1ccc(Oc2ccccc2)cc1)Nc1ccc(Cl)cc1Cl` yielded a z-score of 0.0353.

In turn, `Cn1c(=NCC(O)COc2ccccc2)sc2ccccc21` (stereo unspecified) had a z-score of 2.27.

`CCc1cc(-c2n[nH]c(=S)n2-c2ccccc2C)cs1` yielded a z-score of -0.325.

In turn, `CC(C)(C)C(=O)NC1(C(F)(F)F)N=C2SCCN2C1=O` (stereo unspecified) yielded a z-score of -0.137.

`CC(NC(=O)COC(=O)/C=C/c1ccc([N+](=O)[O-])cc1)c1ccccc1` (stereo unspecified): the z-score was -0.366.

`COC(=O)c1ccccc1NC(=S)N(Cc1ccc2c(c1)OCO2)Cc1cc2ccc(C)cc2[nH]c1=O` showed a z-score of 0.26.

In turn, `CCCC(=O)NC(=S)Nc1cccc(Cl)c1N1CCCCC1` showed a z-score of 0.12.

`CCOc1ccc(CN(Cc2ccco2)S(=O)(=O)c2ccc(-n3cnnn3)c(OC)c2)cc1` displayed a z-score of 2.75.

On to `O=C(NC(Nc1nc2ccc([N+](=O)[O-])cc2s1)(C(F)(F)F)C(F)(F)F)c1ccccc1`, for which the z-score was 6.52 (active).

The molecule `CC1=CC(C)(C)Nc2ccc(OC(=O)C(Cc3ccccc3)N3C(=O)C4CCCCC4C3=O)cc21` (stereo unspecified) came in with a z-score of 2.63.

Molecule `COc1cc(NC(=O)CN(C)Cc2ccc(OC(F)F)cc2)c(C)cc1[N+](=O)[O-]` displayed a z-score of -0.0913.

`COc1cc(NC(=O)COc2cccc(OC)c2)cc(OC)c1`: the z-score turned out to be 0.638.

With `CCOC(=O)C1CCCN(C(=O)c2ccco2)C1` (stereo unspecified), the z-score was 0.661.

For the molecule `O=C(COc1ccccc1)Nc1ccc([N+](=O)[O-])cc1`, the z-score is 0.423.

`Cc1ccc(-c2nnn(CC(=O)NC3CC4CCC3C4)n2)cc1` (stereo unspecified): the z-score was 5.1 (active).

`O=C(N/N=C\c1ccc(Sc2ccccn2)o1)c1cccc(Br)c1` came in with a z-score of 1.77.

Regarding `O=C(NNC(=O)C1CCN(Cc2ccccc2)CC1)c1cccc(Cl)c1`, the z-score stood at 0.0829.

`COc1ccc(OC)c(N2Cc3cc(C)c(C)cc3C2)c1` gave a z-score of 0.286.

Molecule `CN(C)CCCOC(=O)c1ccc(Cl)cc1Cl` registered a z-score of 0.77.

The molecule `CCCCNc1c2c(nc3c(-c4ccccc4)c(C)nn13)CCC2` registered a z-score of -0.294.

`O=S(=O)(NCCc1csc(-c2cccnc2)n1)c1ccc2c(c1)OCCO2` yielded a z-score of -0.0667.

Regarding `COc1cccc(C2c3c(oc4ccccc4c3=O)C(=O)N2CCCN(C)C)c1OC` (stereo unspecified), the z-score is -0.0845.

`O=C(COc1ccccc1O)Nc1ccc(Cl)cc1` displayed a z-score of -0.0165.

`O=C(/C=C/Nc1ccccc1)c1ccccc1` had a z-score of 0.219.

In turn, `C/C(=N\NS(=O)(=O)c1ccc(C)cc1)c1ccc(Br)s1` gave a z-score of -0.207.

`O=C(NCc1ccccn1)c1c(Cl)cccc1Cl` came in with a z-score of 0.0849.

As to `Cc1ccc(N2C(=S)N=C(Nc3ccccc3C)C23CCOC(C)(C)C3)cc1` (stereo unspecified), the z-score is 15 (active).

In turn, `COC(=O)C(C)Sc1nnc(-c2ccncc2)o1` (stereo unspecified) gave a z-score of -0.297.

Turning to `Cc1nc(NC(=O)C2CC2)sc1C(=O)N(C)C`, the z-score is -0.405.

For the molecule `Cc1ccc(CCNC(=O)C2CCCN(S(=O)(=O)c3c(C)noc3/C=C/N(C)C)C2)cc1` (stereo unspecified), the z-score was -0.519.

Turning to `CC1(C)CC(=O)C2=C(C1)NC(=O)CC2c1ccc(F)cc1` (stereo unspecified), the z-score was -0.481.

In turn, `COC(=O)CSc1n[nH]c(-c2cccnc2)n1` yielded a z-score of 2.21.

For the molecule `Cc1cccc(-n2c(C)cc(/C=N/O)c2C)c1`, the z-score was -0.205.

As to `CC(=O)N1CN(C2CC(C)(C)NC(C)(C)C2)Cc2c1sc1c2CCCC1`, the z-score is 0.426.

In the case of `COc1ccc(C(=O)NCc2nnc(SCC(=O)NCc3ccc(F)cc3)o2)cc1`, the z-score was found to be -0.134.

Consider `COc1ccc(NC2=NC(=S)N(c3ccc(C)cc3)C23CCCCC3)cc1`, for which the z-score came to 0.796.

Consider `COc1ccc(C(C(=O)NC2CCCCC2)N(CC2CCCO2)C(=O)C2COc3ccccc3O2)cc1OC` (stereo unspecified), for which the z-score was -0.167.

Molecule `O=C(CN1C(=O)CCS(=O)(=O)c2ccccc21)Nc1cccc(F)c1` returned a z-score of -0.608.

`COc1ccccc1N(CN1CCCC1=O)C(=O)c1ccccc1F` had a z-score of -0.699.

In the case of `Cc1nc(NCCc2ccc(F)cc2)c(C#N)c(C)c1[N+](=O)[O-]`, the z-score turned out to be -0.205.

The molecule `Cc1ccc(NC(=O)C(NC2CCCc3ccccc32)c2ccccc2)c([N+](=O)[O-])c1` (stereo unspecified) showed a z-score of 2.09.

For `COc1cc(/C=C(\C#N)C(=O)Nc2cccnc2)ccc1OC(C)C`, the z-score is 2.99.

In the case of `CCCC(=O)Nc1c2c(nn1-c1ccc(OC)cc1)CS(=O)C2` (stereo unspecified), the z-score stood at -1.01.

Molecule `Cc1cc(N2CCOCC2)n2ncc(-c3ccccc3)c2n1` registered a z-score of -0.401.

Consider `CC1CCC(n2c(=S)[nH]c3ccccc3c2=O)CC1` (stereo unspecified), for which the z-score is 8.55 (active).

`CNC(=S)N/N=C/c1c(C)nn(-c2cccc(Cl)c2)c1Cl` returned a z-score of -0.134.

As for `CCc1ccc2nc(-c3cccc(C)c3)nc(SCC(=O)NCC3CCCO3)c2c1` (stereo unspecified), the z-score is -0.227.

`COc1ccc(OCC(=O)Nc2ccccc2O)cc1`: the z-score is -0.431.

Turning to `COc1cccc(C(C(=O)NC2CCCC2)N(Cc2ccco2)C(=O)c2ccco2)c1OC` (stereo unspecified), the z-score is -0.188.
